According to PubChem BioAssay (NCATS):
Results filed as inconclusive are left out. The source made the active and inactive calls. Calls come from the whole dose curve; as a rule, active = well fitted cell-killing curve with a large enough effect; inconclusive = small, poorly fitted or top-dose-only effect, or effect the other way; inactive = no such curve, though single readings can be large or run the other way.

test: Quantitative High-Throughput drug screen in 47 multiple myeloma cell lines against the NCATS MIPE library collection: KMS27_JCRB cell viability assay (AID 1918970); conditions: KMS27 myeloma cells, CellTiter-Glo ATP viability, 48 h; viability (% of DMSO): at 45.8 µM (top of the series); note: nearly all actives have a fitted effect of over 30% in size
Text: PI: Beverly A. Mock Ph.D.
Laboratory of Cancer Biology and Genetics,
Center for Cancer Research, National Cancer Institute,
National Institute of Health, Bethesda, Maryland
Drug resistance and disease progression are common in multiple myeloma (MM) patients, underscoring the need for new therapeutic combinations. […] We hypothesized that effective combinations would reduce MYC expression and enhance p16 activity. […] These preclinical data identify potentially useful drug combinations for evaluation in drug-resistant MM and reveal potential mechanisms of combined drug sensitivity.
Described herein is the primary MIPE qHTS used to cherrypick compounds. Validated compounds were then further tested for potential synergistic activiy.
[1] Peat TJ, Gaikwad SM, Dubois W, Gyabaah-Kessie N, Zhang S, Gorjifard S, Phyo Z, Andres M, Hughitt VK, Simpson RM, Miller MA, Girvin AT, Taylor A, Williams D, D'Antonio N, Zhang Y, Rajagopalan A, Flietner E, Wilson K, Zhang X, Shinn P, Klumpp-Thomas C, McKnight C, Itkin Z, Chen L, Kazandijian D, Zhang J, Michalowski AM, Simmons JK, Keats J, Thomas CJ, Mock BA. Drug combinations identified by high-throughput screening promote cell cycle transition and upregulate Smad pathways in myeloma. […] Epub 2023 Jun 24. PMID: 37356470; PMCID: PMC10408729.
SEQUENCE No. (e.g., 1, 2, 3, etc.); […] (e.g., Cells, Incubation, Reagent, etc.); VALUE and DESCRIPTION.
1; Cells; 5 uL; white, solid bottom 1536-well Greiner assay plate.
2; Compounds; 23 nL; Kalypsis pin tool (Wako USA) equipped with a 1536-well pin head to transfer to the assay plates.
3; Incubation; 48 hours; 37C incubation.
4; Reagent;5uL; CellTiter Glo (Promega).
5; Detector; 425V; Luminescence; Viewlux PerkinElmer.
NOTES (numbers refer to Sequence numbers above)
1. The cell-based screening methods employed in this study were like those previously published. Briefly, the corresponding myeloma cell lines were screened in 1,536-well plates with 500 cells, 5-uL per well for inhibition of cell viability (assessed by measuring ATP levels with CellTiterGlo).
2. NCATS MIPE 4.0 library of approved and investigational drugs were added using the Kalypsis pin tool. Wells treated with DMSO only for 100% viability and media only wells for 0% viability were used as controls.
3. The assay plates were covered and incubated for 48 hours in a 37C, 5% CO2 incubator with controlled humidity.
4. After 48 hours, CellTilter-GloTM luminescent substrate mix (Promega) reagent was added to the assay plate and plates we incubated for 5 min at room temperature.
5. Signal was measured as median relative luminescence units on a ViewLux (PerkinElmer) multiplate reader.
[1] Heske CM, Davis MI, Baumgart JT, Wilson K, Gormally MV, Chen L, Zhang X, Ceribelli M, Duveau DY, Guha R, Ferrer M, Arnaldez FI, Ji J, Tran HL, Zhang Y, Mendoza A, Helman LJ, Thomas CJ. Matrix Screen Identifies Synergistic Combination of PARP Inhibitors and Nicotinamide Phosphoribosyltransferase (NAMPT) Inhibitors in Ewing Sarcoma. Clin Cancer Res. 2017 Dec 1;23(23):7301-7311. doi: 10.1158/1078-0432.CCR-17-1121. Epub 2017 Sep 12. PMID: 28899971; PMCID: PMC6636827.
Potency is the fitted concentration of half-maximal effect.

Question: Which “viability (% of DMSO)” value does the source give for COc1cc2nccc(Oc3ccc(NC(=O)Nc4cc(C)on4)c(Cl)c3)c2cc1OC here?
Answer: 101% (inactive)

Question: With O=c1[nH]nc(OCCCc2ccc(Cl)cc2)c(NCc2cccnc2)c1Br as the compound, how does the Potency read?
Answer: 7430 nM (active)

Question: For CCCCCOC(=O)Nc1nc(=O)n([C@@H]2O[C@H](C)[C@@H](O)C2O)cc1F (stereo not given in full), which “viability (% of DMSO)” value is on record?
Answer: 95.1% (inactive)

Question: For COc1ccc2ccc(=O)oc2c1CC=C(C)C, which Potency is on record?
Answer: 18700 nM (active)

Question: For COc1cc(F)c(C(C)C)cc1-c1ccc(C(F)(F)F)cc1CN1C(=O)O[C@H](c2cc(C(F)(F)F)cc(C(F)(F)F)c2)[C@@H]1C, which “viability (% of DMSO)” value is on record?
Answer: 105% (inactive)

Question: For CN1N=C(N)c2cn([C@@H]3O[C@H](COP(=O)(O)O)[C@@H](O)[C@@H]3O)c3ncnc1c23, which Potency is on record?
Answer: 66.2 nM (active)

Question: Which “viability (% of DMSO)” value does the source give for CN1C(=O)C(Cc2c[nH]c3ccccc23)NC1=S (stereo not given) here?
Answer: 91% (inactive)

Question: With CSc1cccc(Nc2ncc3cc(-c4c(Cl)cccc4Cl)c(=O)n(C)c3n2)c1 as the compound, how does the Potency read?
Answer: 66.2 nM (active)

Question: Which Potency does the source give for COc1c(C)c2c(c(O)c1CC=C(C)CCC(=O)OCCN1CCOCC1)C(=O)OC2 here?
Answer: 2090 nM (active)

Question: Which “viability (% of DMSO)” value does the source give for NC(=O)c1ncn([C@@H]2O[C@H](CO)[C@@H](O)[C@@H]2O)n1 here?
Answer: 99.7% (inactive)

Question: For COc1cc2ncn(-c3cc(OCc4ccccc4S(C)(=O)=O)c(C#N)s3)c2cc1OC, which “viability (% of DMSO)” value is on record?
Answer: 120% (inactive)

Question: With CNC(=O)c1cc(Oc2ccc(NC(=O)Nc3ccc(Cl)c(C(F)(F)F)c3)c(F)c2)ccn1 as the compound, how does the Potency read?
Answer: 7430 nM (active)

Question: With O=c1cc(-c2ccc(O)c(O)c2)oc2cc(O)cc(O)c12 as the compound, how does the Potency read?
Answer: 6620 nM (active)

Question: For COc1cc([C@@H]2c3cc4c(cc3[C@@H](O[C@@H]3O[C@@H]5CO[C@@H](C)O[C@@H]5[C@H](O)[C@@H]3O)[C@H]3COC(=O)[C@H]23)OCO4)cc(OC)c1O, which Potency is on record?
Answer: 418 nM (active)

Question: For C=C1[C@H](n2cnc3c(=O)[nH]c(N)nc32)C[C@H](O)[C@H]1CO, which Potency is on record?
Answer: 5900 nM (active)

Question: With N[C@@H](CC(=O)N1CCn2c(nnc2C(F)(F)F)C1)Cc1cc(F)c(F)cc1F as the compound, how does the “viability (% of DMSO)” value read?
Answer: 136% (inactive)

Question: With CCCCC[C@H](O)C=C[C@H]1[C@H](O)CC(=O)[C@H]1CC=CCCCC(=O)O as the compound, how does the “viability (% of DMSO)” value read?
Answer: 133% (inactive)

Question: With O=[N+]([O-])c1ccc(Nc2ccccc2-c2ccccc2)c2nonc12 as the compound, how does the Potency read?
Answer: 20900 nM (active)

Question: Which “viability (% of DMSO)” value does the source give for CCCCOCCOc1nc(-c2ccc(C(=O)O)c(F)c2)sc1C here?
Answer: 120% (inactive)

Question: With CCN1C[C@H](C)n2c(c(O)c3c(=O)n(Cc4ccc(F)c(Cl)c4)nc(C(=O)NC)c32)C1=O as the compound, how does the “viability (% of DMSO)” value read?
Answer: 118% (inactive)

Question: For CC[C@H](C=C[C@@H](C)[C@H]1CC[C@H]2[C@@H]3CC=C4C[C@@H](O)CC[C@]4(C)[C@@H]3CC[C@]12C)C(C)C, which “viability (% of DMSO)” value is on record?
Answer: 104% [at 23.2 µM] (inactive)

Question: Which Potency does the source give for Cc1cccc(-c2[nH]c(C(C)(C)C)nc2-c2ccc3c(c2)OCO3)n1 here?
Answer: 1320 nM (active)

Question: For CNC(=O)[C@H](Cc1ccccc1)NC(=O)[C@H](CC(C)C)[C@H](CSc1cccs1)C(=O)NO, which “viability (% of DMSO)” value is on record?
Answer: 97.1% (inactive)

Question: With OC[C@H]1O[C@@H](OCCc2ccc(O)cc2)[C@H](O)[C@@H](O)[C@H]1O as the compound, how does the “viability (% of DMSO)” value read?
Answer: 95.5% (inactive)

Question: With CC[C@H](NC(=O)[C@H](C)NC)C(=O)N1C[C@@H](O)C[C@H]1Cc1c(-c2[nH]c3cc(F)ccc3c2C[C@H]2C[C@H](O)CN2C(=O)[C@H](CC)NC(=O)[C@H](C)NC)[nH]c2cc(F)ccc12 as the compound, how does the Potency read?
Answer: 935 nM (active)

Question: With O=c1[nH]c(=O)n([C@H]2C[C@@H](O)[C@@H](CO)O2)cc1I as the compound, how does the “viability (% of DMSO)” value read?
Answer: 108% (inactive)

Question: Which “viability (% of DMSO)” value does the source give for CCCCC(C=O)NC(=O)C(CC(C)C)NC(=O)OCc1ccccc1 (stereo not given) here?
Answer: 108% (inactive)

Question: For CC1CCN(c2cc(N3CCN(C)CC3)ccc2NC(=O)c2cc(C#N)c[nH]2)CC1, which “viability (% of DMSO)” value is on record?
Answer: 136% (inactive)

Question: Which “viability (% of DMSO)” value does the source give for CO[C@H]1C=CO[C@@]2(C)Oc3c(C)c(O)c4c(O)c(c(C=NN5CCN(C)CC5)c(O)c4c3C2=O)NC(=O)C(C)=CC=C[C@H](C)[C@H](O)[C@@H](C)[C@@H](O)[C@@H](C)[C@H](OC(C)=O)[C@H]1C here?
Answer: 126% [at 15.3 µM] (inactive)

Question: For CS(=O)(=O)c1ccc(C2=C(c3ccccc3)C(=O)OC2)cc1, which “viability (% of DMSO)” value is on record?
Answer: 106% (inactive)

Question: Which “viability (% of DMSO)” value does the source give for CC(C)C[C@H](NC(=O)c1cc2ccccc2s1)C(=O)N1CCN(C(=O)[C@H](CO)NS(=O)(=O)c2ccc(Cl)cc2Cl)CC1 here?
Answer: 120% (inactive)

Question: For O=C(CO)N1CCC(c2[nH]nc(-c3ccc(Cl)cc3)c2-c2ccncn2)CC1, which “viability (% of DMSO)” value is on record?
Answer: 115% (inactive)

Question: For CN(C)CCOc1ccc(C(=C(CCCl)c2ccccc2)c2ccccc2)cc1, which “viability (% of DMSO)” value is on record?
Answer: 114% (inactive)

Question: With O=C1NC(=O)C(=Cc2ccc(-c3ccc(F)cc3O)o2)S1 as the compound, how does the Potency read?
Answer: 2090 nM (active)

Question: With CCCC1OC2C[C@@H]3[C@H]4CCC5=CC(=O)C=C[C@]5(C)[C@H]4C(O)C[C@]3(C)[C@]2(C(=O)CO)O1 (stereo not given in full) as the compound, how does the “viability (% of DMSO)” value read?
Answer: 109% (inactive)

Question: For CC1(C)[C@H]2CC[C@]3(C)[C@@H](C(=O)C=C4[C@@H]5C[C@@](C)(C(=O)O)CC[C@]5(C)CC[C@]43C)[C@@]2(C)CC[C@@H]1O, which “viability (% of DMSO)” value is on record?
Answer: 124% (inactive)

Question: For N#CC(c1ccc(Cl)cc1)c1c(Cl)cc(-n2ncc(=O)[nH]c2=O)cc1Cl (stereo not given), which Potency is on record?
Answer: 5900 nM (active)

Question: For CN1[C@H]2CC[C@H]1CC(OC(=O)c1c[nH]c3ccccc13)C2 (stereo not given in full), which “viability (% of DMSO)” value is on record?
Answer: 107% (inactive)

Question: Which “viability (% of DMSO)” value does the source give for Cn1cc(-c2ccc3nnc(Sc4ccc5ncccc5c4)n3n2)cn1 here?
Answer: 147% (inactive)

Question: For CCC[C@H](Nc1nc(-c2ccc(NC(=O)NCC)c(OC)c2)ncc1C)c1cccnc1, which Potency is on record?
Answer: 1 nM (active)
